Results: PubChem BioAssay (EPA / NIEHS)
The source made the active and inactive calls. How the source made its calls: active means hit-call score of the fitted dose curve at least 0.9, where 1 is the maximum; inactive means score below 0.9.

Columns and labels:
Conditions in all cases: mRNA level, 48 h; actives raise or lower the signal
[1] = read-out: MYC, MYC (gene 4609); experiment: LTEA_HepaRG_MYC: Life Technologies and Expression Analysis (LTEA) Assay for MYC using HepaRG (AID 2283518)
Method in brief: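 HepaRG, ~100,000 cells/well, collagen I; 48 h plating; serum-free induction medium; 48 h dosing, duplicate, 100 uM top, half-log, 0.5% DMSO; total RNA → qRT-PCR MYC; gain/loss fit vs DMSO.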

[2] = read-out: matrix metalloproteinase-3 (MMP3), MMP3 (gene 4314); experiment: LTEA_HepaRG_MMP3: Life Technologies and Expression Analysis (LTEA) Assay for matrix metalloproteinase-3 (MMP3) using HepaRG (AID 2283519)
Method in brief: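 Differentiated human HepaRG cells, plated 48 h on collagen I, were exposed in duplicate for 48 h in serum-free induction medium to eight half-log concentrations up to 100 uM in 0.5% DMSO. MMP3 mRNA was quantified by TaqMan qRT-PCR, normalised to ACTB, GAPDH and POLR2A.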

[3] = read-out: Paternally Expressed 10 (PEG10), PEG10 (gene 23089); experiment: LTEA_HepaRG_PEG10: Life Technologies and Expression Analysis (LTEA) Assay for Paternally Expressed 10 (PEG10) using HepaRG (AID 2283520)
Method in brief: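 Differentiated HepaRG cells exposed 48 h in serum-free induction medium to eight half-log concentrations topping at 100 uM, 0.5% DMSO, in duplicate. PEG10 mRNA quantified by TaqMan qRT-PCR, normalized to ACTB, GAPDH and POLR2A; bidirectional fit versus DMSO.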

[4] = read-out: Protein phosphatase 2A (PPP2R4), PTPA (gene 5524); experiment: LTEA_HepaRG_PPP2R4: Life Technologies and Expression Analysis (LTEA) Assay for Protein phosphatase 2A (PPP2R4) using HepaRG (AID 2283522)
Method in brief: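 Differentiated human HepaRG cells in serum-free induction medium were exposed 48 h to 8 concentrations (top 100 µM, half-log steps, duplicate) in 0.5% DMSO. PPP2R4 mRNA was measured by TaqMan qRT-PCR, normalised to ACTB, GAPDH and POLR2A, and fitted bidirectionally versus DMSO.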

[5] = read-out: Phosphatase and tensin (PTEN), PTEN (gene 5728); experiment: LTEA_HepaRG_PTEN: Life Technologies and Expression Analysis (LTEA) Assay for Phosphatase and tensin (PTEN) using HepaRG (AID 2283523)
Method in brief: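 Differentiated human HepaRG cells, plated 48 h then switched to serum-free induction medium, were exposed in duplicate for 48 h to eight half-log concentrations up to 100 uM in 0.5% DMSO. PTEN mRNA measured by TaqMan qRT-PCR, normalized to ACTB/GAPDH/POLR2A, bidirectional fit versus DMSO.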

[6] = read-out: solute carrier (SLC22A1), SLC22A1 (gene 6580); experiment: LTEA_HepaRG_SLC22A1: Life Technologies and Expression Analysis (LTEA) Assay for solute carrier (SLC22A1) using HepaRG (AID 2283524)
Method in brief: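 Human HepaRG cells were plated 48 h, switched to serum-free induction medium, then exposed in duplicate for 48 h to 8-point half-log series from 100 uM in 0.5% DMSO. SLC22A1 mRNA measured by qRT-PCR, normalized to ACTB/GAPDH/POLR2A, fitted bidirectionally versus DMSO.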

[7] = read-out: Pyruvate Dehydrogenase Kinase 4 (PDK4), PDK4 (gene 5166); experiment: LTEA_HepaRG_PDK4: Life Technologies and Expression Analysis (LTEA) Assay for Pyruvate Dehydrogenase Kinase 4 (PDK4) using HepaRG (AID 2283525)
Method in brief: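 Differentiated human HepaRG cells, pre-cultured 48 h, were exposed in duplicate for 48 h in serum-free induction medium to eight half-log concentrations up to 100 uM in 0.5% DMSO. PDK4 mRNA was quantified by qRT-PCR, normalized to ACTB, GAPDH and POLR2A, bidirectional fitting versus DMSO.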

[8] = read-out: NAD(P)H dehydrogenase [quinone] 1 (NQO1), NQO1 (gene 1728); experiment: LTEA_HepaRG_NQO1: Life Technologies and Expression Analysis (LTEA) Assay for NAD(P)H dehydrogenase [quinone] 1 (NQO1) using HepaRG (AID 2283526)
Method in brief: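 Differentiated human HepaRG cells in serum-free induction medium, dosed in duplicate for 48 h at 8 half-log concentrations up to 100 uM in 0.5% DMSO. NQO1 mRNA by qRT-PCR normalized to ACTB, GAPDH, POLR2A; bidirectional fit versus DMSO baseline.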

[9] = read-out: Nuclear factor erythroid 2-related factor 2 (Homo sapiens) (UniProt Q16236); experiment: LTEA_HepaRG_NFE2L2: Life Technologies and Expression Analysis (LTEA) Assay for Nuclear factor erythroid 2-related factor 2 (NFE2L2) Transcription Factor using HepaRG (AID 2283527);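 further: TaqMan qRT-PCR transcript level normalised to ACTB GAPDH and POLR2A housekeeping genes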
Method in brief: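 Differentiated human HepaRG cells in serum-free induction medium were exposed for 48 h to eight concentrations (top 100 uM, half-log dilutions, 0.5% DMSO), in duplicate. NFE2L2 mRNA was quantified by TaqMan qRT-PCR, normalized to ACTB, GAPDH and POLR2A, with bidirectional fitting versus DMSO.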

[10] = read-out: succinate dehydrogenase complex iron sulfur subunit B (SDHB), SDHB (gene 6390); experiment: LTEA_HepaRG_SDHB: Life Technologies and Expression Analysis (LTEA) Assay for succinate dehydrogenase complex iron sulfur subunit B (SDHB) using HepaRG (AID 2283528)
Method in brief: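 HepaRG cells (~100,000/well, plated 48 h) exposed in duplicate for 48 h in serum-free induction medium to 8-point half-log series from 100 uM in 0.5% DMSO; mRNA by qRT-PCR normalised to ACTB, GAPDH, POLR2A; bidirectional fit versus DMSO.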

[11] = read-out: Signal transducer and activator of transcription 3 (Homo sapiens) (UniProt P40763); experiment: LTEA_HepaRG_STAT3: Life Technologies and Expression Analysis (LTEA) Assay for Signal transducer and activator of transcription (STAT3) using HepaRG (AID 2283529)
Method in brief: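 Differentiated human HepaRG cells in serum-free induction medium were exposed in duplicate for 48 h to eight half-log concentrations up to 100 uM in 0.5% DMSO. STAT3 mRNA was quantified by TaqMan qRT-PCR, normalized to ACTB, GAPDH and POLR2A, and fitted bidirectionally against DMSO.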

[12] = read-out: solute carrier (SLCO1B1), SLCO1B1 (gene 10599); experiment: LTEA_HepaRG_SLCO1B1: Life Technologies and Expression Analysis (LTEA) Assay for solute carrier (SLCO1B1) using HepaRG (AID 2283530)
Method in brief: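 HepaRG, serum-free induction medium, 48 h dosing, 8-pt half-log from 100 uM, 0.5% DMSO vehicle, duplicates. Readout: SLCO1B1 mRNA, qRT-PCR, ACTB/GAPDH/POLR2A normalization; up or down fit vs DMSO.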

[13] = read-out: sulfotransferase 2A1 (SULT2A1), SULT2A1 (gene 6822); experiment: LTEA_HepaRG_SULT2A1: Life Technologies and Expression Analysis (LTEA) Assay for sulfotransferase 2A1 (SULT2A1) using HepaRG (AID 2283531)
Method in brief: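 Transcript levels of SULT2A1, quantified by qRT-PCR and normalized to three housekeeping genes, serve as the readout. Human HepaRG cultures receive test chemicals for 48 h at up to 100 uM in half-log steps, with 0.5% DMSO vehicle.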

[14] = read-out: Transforming Growth Factor (TGFA), TGFA (gene 7039); experiment: LTEA_HepaRG_TGFA: Life Technologies and Expression Analysis (LTEA) Assay for Transforming Growth Factor (TGFA) using HepaRG (AID 2283532)
Method in brief: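 Differentiated human HepaRG cells, plated 48 h then switched to serum-free induction medium, were exposed in duplicate for 48 h to 8-point half-log series from 100 uM in 0.5% DMSO. TGFA mRNA measured by qRT-PCR, normalized to ACTB/GAPDH/POLR2A, bidirectional fit versus DMSO.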

[15] = read-out: Transforming Growth Factor (TGFB1), TGFB1 (gene 7040); experiment: LTEA_HepaRG_TGFB1: Life Technologies and Expression Analysis (LTEA) Assay for Transforming Growth Factor (TGFB1) Transporter using HepaRG (AID 2283533)
Method in brief: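 HepaRG, 48 h post-plating, switched to serum-free induction medium; chemicals 100 uM top, half-log, 8 pts, 0.5% DMSO, dup; 48 h exposure; RNA → Fluidigm TaqMan qRT-PCR; norm ACTB/GAPDH/POLR2A; bidirectional fit vs DMSO.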

[16] = read-out: TIMP1, TIMP1 (gene 7076); experiment: LTEA_HepaRG_TIMP1: Life Technologies and Expression Analysis (LTEA) Assay for TIMP1 using HepaRG (AID 2283534);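 further: TaqMan qRT-PCR signal normalized to ACTB GAPDH and POLR2A housekeeping genes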
Method in brief: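 Readout is TIMP1 mRNA level measured by qRT-PCR and normalized to three housekeeping genes. Human HepaRG cells were treated for 48 h in duplicate at eight concentrations up to 100 uM (0.5% DMSO); gain or loss fitted against DMSO.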

[17] = read-out: Tumor necrosis factor receptor 1 (TNFRSF1A), TNFRSF1A (gene 7132); experiment: LTEA_HepaRG_TNFRSF1A: Life Technologies and Expression Analysis (LTEA) Assay for Tumor necrosis factor receptor 1 (TNFRSF1A) using HepaRG (AID 2283535)
Method in brief: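 Read-out is TNFRSF1A transcript level by TaqMan qRT-PCR, normalized to three housekeeping genes, scored as gain or loss of signal versus 0.5% DMSO. Human HepaRG cells received test chemicals for 48 h at up to 100 uM (half-log series).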

[18] = read-out: Thyroid Hormone Responsive (THRSP), THRSP (gene 7069); experiment: LTEA_HepaRG_THRSP: Life Technologies and Expression Analysis (LTEA) Assay for Thyroid Hormone Responsive (THRSP) using HepaRG (AID 2283536)
Method in brief: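 Differentiated human HepaRG cells were exposed in duplicate for 48 h in serum-free induction medium to eight concentrations (top 100 uM, half-log steps, 0.5% DMSO). Expression was quantified by TaqMan qRT-PCR, normalized to ACTB, GAPDH and POLR2A, with bidirectional fitting against DMSO.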

[19] = read-out: Cellular tumor antigen p53 (Homo sapiens) (UniProt P04637); experiment: LTEA_HepaRG_TP53: Life Technologies and Expression Analysis (LTEA) Assay for Tumor Protein P53 (TP53) using HepaRG (AID 2283537)
Method in brief: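 Differentiated HepaRG cells in serum-free induction medium exposed 48 h in duplicate to 8 half-log concentrations, top 100 uM, 0.5% DMSO. TP53 mRNA by TaqMan qRT-PCR (Fluidigm), normalized to ACTB, GAPDH, POLR2A; fitted bidirectionally versus DMSO.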

[20] = read-out: UDP glucuronosyltransferase (UGT1A1), UGT1A1 (gene 54658); experiment: LTEA_HepaRG_UGT1A1: Life Technologies and Expression Analysis (LTEA) Assay for UDP glucuronosyltransferase (UGT1A1) using HepaRG (AID 2283538)
Method in brief: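 HepaRG cells, 0.5% DMSO vehicle, 48 h exposure in serum-free induction medium to 8-point half-log series topping at 100 uM, in duplicate. UGT1A1 mRNA by Fluidigm qRT-PCR, normalized to ACTB/GAPDH/POLR2A; bidirectional fit versus DMSO.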

Measured: outcome

Cellular tumor antigen p53 (Homo sapiens), sequence (P04637 whole entry, looked up): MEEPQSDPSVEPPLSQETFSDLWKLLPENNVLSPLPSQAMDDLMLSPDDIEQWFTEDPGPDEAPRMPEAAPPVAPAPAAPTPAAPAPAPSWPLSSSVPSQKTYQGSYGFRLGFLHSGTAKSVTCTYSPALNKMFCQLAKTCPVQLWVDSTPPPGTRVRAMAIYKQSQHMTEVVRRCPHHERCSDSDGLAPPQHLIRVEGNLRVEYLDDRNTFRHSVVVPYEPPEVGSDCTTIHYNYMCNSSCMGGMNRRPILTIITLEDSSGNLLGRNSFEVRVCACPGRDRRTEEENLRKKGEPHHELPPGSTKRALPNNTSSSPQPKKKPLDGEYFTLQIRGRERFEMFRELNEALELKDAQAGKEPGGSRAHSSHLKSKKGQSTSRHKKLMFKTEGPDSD
Nuclear factor erythroid 2-related factor 2 (Homo sapiens), sequence (Q16236 whole entry, looked up): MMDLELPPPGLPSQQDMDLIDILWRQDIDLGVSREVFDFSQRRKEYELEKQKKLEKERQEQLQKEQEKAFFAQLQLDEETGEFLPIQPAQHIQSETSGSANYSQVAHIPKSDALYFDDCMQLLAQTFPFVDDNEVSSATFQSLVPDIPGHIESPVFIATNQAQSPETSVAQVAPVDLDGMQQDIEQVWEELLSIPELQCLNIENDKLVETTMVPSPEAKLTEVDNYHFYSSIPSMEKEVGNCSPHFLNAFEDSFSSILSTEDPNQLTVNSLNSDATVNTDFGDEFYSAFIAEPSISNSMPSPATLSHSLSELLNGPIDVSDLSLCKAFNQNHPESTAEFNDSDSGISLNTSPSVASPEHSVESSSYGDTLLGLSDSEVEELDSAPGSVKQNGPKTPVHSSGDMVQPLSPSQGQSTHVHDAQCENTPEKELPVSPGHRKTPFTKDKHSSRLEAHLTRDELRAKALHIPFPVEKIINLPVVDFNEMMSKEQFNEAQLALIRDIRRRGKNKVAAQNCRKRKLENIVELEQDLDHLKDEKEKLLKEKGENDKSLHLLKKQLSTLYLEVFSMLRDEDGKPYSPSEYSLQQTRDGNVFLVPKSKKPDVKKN
Signal transducer and activator of transcription 3 (Homo sapiens), sequence (P40763 whole entry, looked up): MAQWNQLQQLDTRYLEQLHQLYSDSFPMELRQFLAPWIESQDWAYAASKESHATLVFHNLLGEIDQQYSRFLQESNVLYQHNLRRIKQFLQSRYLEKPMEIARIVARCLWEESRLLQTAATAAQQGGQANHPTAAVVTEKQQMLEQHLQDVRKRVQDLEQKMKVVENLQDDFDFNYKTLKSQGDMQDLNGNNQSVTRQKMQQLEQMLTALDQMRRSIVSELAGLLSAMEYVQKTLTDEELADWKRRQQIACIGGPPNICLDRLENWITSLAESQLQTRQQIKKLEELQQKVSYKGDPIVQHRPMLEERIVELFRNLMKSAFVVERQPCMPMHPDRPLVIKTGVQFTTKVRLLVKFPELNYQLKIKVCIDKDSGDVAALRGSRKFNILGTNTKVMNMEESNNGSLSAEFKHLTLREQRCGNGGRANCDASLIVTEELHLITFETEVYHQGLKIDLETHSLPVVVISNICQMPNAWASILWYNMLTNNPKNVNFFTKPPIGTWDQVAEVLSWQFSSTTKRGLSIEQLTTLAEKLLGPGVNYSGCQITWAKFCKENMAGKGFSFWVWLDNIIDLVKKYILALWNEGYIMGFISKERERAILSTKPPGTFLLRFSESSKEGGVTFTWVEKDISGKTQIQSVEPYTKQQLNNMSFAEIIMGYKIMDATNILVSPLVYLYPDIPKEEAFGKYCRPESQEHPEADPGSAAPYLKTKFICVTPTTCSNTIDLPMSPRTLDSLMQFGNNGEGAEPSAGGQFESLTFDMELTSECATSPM

O=C(CCl)c1ccccc1
inactive: [1] | [2] | [3] | [4] | [5] | [6] | [7] | [8] | [9] | [10] | [11] | [12] | [13] | [14] | [15] | [16] | [17] | [18] | [19] | [20]

N#CCCCCC#N
inactive: [1] | [2] | [3] | [4] | [5] | [6] | [7] | [8] | [9] | [10] | [11] | [12] | [13] | [14] | [15] | [16] | [17] | [18] | [19] | [20]

O=[N+]([O-])c1ccc(Cl)cc1
inactive: [1] | [2] | [3] | [4] | [5] | [6] | [7] | [8] | [9] | [10] | [11] | [12] | [13] | [14] | [15] | [16] | [17] | [18] | [19] | [20]
